Assay outcomes (PubChem)
Marburg entry inh = inhibitors of Marburg virus binding or cell entry; Marburg virus pseudotyped entry inhibition, cell reporter; Potency, µM (highest dose often 37.8 µM), hits mostly inhibitors; hit rate 1.8% among 300,000; calls by dose curve; tested in HEK293 cells
HCV inhibitor = blocks hepatitis C virus; Potency, µM (highest dose often 41.8 µM), actives largely listed as inhibitors; Huh7.5.1 HCVcc-Cre infection, luciferase reporter, 44 h; hit rate 3.4% among 340,000
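After 44 h co-culture of compound, cells and HCVcc-Cre (~0.5 moi), substrate is added for 15 min at room temperature and luciferase measured over 15 sec. Cells were seeded at 1,000/well and pre-cultured 4 h.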
Pf growth 96h = P. falciparum growth inhibition at 96 hour, primary screen for plastid delayed-death inhibitors; P. falciparum luciferase reporter growth, 96 h; Potency, µM (top dose mostly 28.7 µM), hits mostly inhibitors; hit rate 6.9% among 320,000
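Delayed-death screen, second-generation endpoint: infected erythrocytes, 2% hematocrit, 0.05% parasitemia final; 96 hours at 37 C, 5% CO2; luciferase detection reagent; luminescence decrease equals reduced growth.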
Pf growth 48h = inhibits P. falciparum growth in the first generation, 48 h | hit rate 5.9% among 310,000 | P. falciparum luciferase growth in erythrocytes, 48 h | Potency, µM (series often up to 28.7 µM), most hits filed as inhibitors | AID 504832
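First compound was added to culture medium, then infected red cells at 0.1% parasitemia and 2% hematocrit (final). After incubation at 37 C under 5% CO2, luciferase detection reagent was dispensed and light output recorded.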
HCMV inh = human cytomegalovirus inhibition | activity change, negative = inhibition, % at 57.5 µM | AID 1259415 | HFF cells, HCMV-luciferase reporter, 72 h; hits give low values | hit rate 4.5% among 410,000; in the data active = activity change below about -60%; inconclusive = no clear call, values can overlap the other calls; inactive = above about -39%
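Two compound doses tested in HFFs infected with HCMV-luciferase, MOI 1 PFU/cell, 72 h at 37C. Lysate luminescence read with OneGlo; data normalized against buffer-only and 10uM Salinomycin inhibitor controls.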
Lassa entry inh = Lassa virus entry inhibition; Potency, µM (doses to about 37.9 µM), usual class: inhibitors; hit rate 1.2% among 300,000; Lassa virus pseudotype entry inhibition, cell reporter; AID 540256; calls by dose curve; tested in HEK293 cells; note: nearly all actives have a fitted effect of over 50% in size
A number is an active result; i = inactive; ? = inconclusive; nt = no result shown; [ ] = another dose, or the depositor's remark. Compounds with a hit are over-represented: about 14% of the library has one in this group of screens. Unless noted, calls come from the whole dose curve; as a rule, active = well fitted inhibition curve with a large enough effect; inconclusive = small, poorly fitted or top-dose-only effect, or another doubt; inactive = no such curve, though single readings can be large or run the other way.

SMILES | Marburg entry inh | HCV inhibitor | Pf growth 96h | Pf growth 48h | HCMV inh | Lassa entry inh
C[C@@H]1CN([C@H](C)CO)C(=O)CCCn2nncc2CO[C@@H]1CN(C)S(=O)(=O)c1ccc(C#N)cc1 | nt | nt | nt | nt | i | nt
CCOC(=O)c1cnc2ccc(OCC)cc2c1Nc1cc(Cl)c(OC)cc1OC | i | nt | nt | nt | i | i
O=C1Nc2cc(C(=O)N3CCC4(CC3)OCCO4)ccc2S/C1=C\c1ccccc1 | ? | ? | i | ? | i | i
CC(=O)N1CC(O)CC1C(=O)O (stereo not drawn) | nt | nt | i | i | nt | nt
CCC(CC)C(=O)N(C)c1c(C)nc2c(OCc3cccc(OC)c3)cccn12 | nt | nt | nt | nt | i | nt
CNNC(=S)Nc1cccc(SC)c1 | i | i | ? | ? | i | ?
Cc1ccc(C(=O)c2c(NC(=O)CSc3nnc(N)s3)sc3c2CCCC3)cc1 | i | ? | 5.2µM | 12µM | ? | ?
CC(C)(C)OC(=O)N/N=C\C=C\c1ccc2c(c1)OCO2 | ? | i | 3.7µM | i | i | ?
CC(=O)CCC1CC(c2ccc(Cl)cc2)=NO1 (stereo not drawn) | nt | 2.8µM | i | i | i | nt
Cc1cccc(-c2nnn3c2nc(NCCc2ccc(S(N)(=O)=O)cc2)c2cc(Cl)ccc23)c1 | i | nt | nt | nt | ? | i
C#CCn1c(=NC(=O)CN2C(=O)CCC2=O)sc2cccc(OC)c21 | nt | i | i | i | i | nt
CC1CCN(CCCCOc2ccc(Br)cc2)CC1 | ? | 11.2µM | i | i | ? | i
Cc1nn(-c2ccc(N3CCOCC3)nn2)c(C)c1CCC(=O)NCc1ccc(Cl)cc1 | nt | nt | nt | nt | i | i
Cc1nc2sccn2c1-c1csc(NCc2ccccc2)n1 | ? | 11.2µM | i | 13.1µM | -71.6 | i
CCn1c(C)[n+](Cc2ccccc2)c2ccc(C(=O)OC)cc21 | i | i | i | ? | i | i
Cc1cc(/C=N/NC(=O)c2ccc(CN3CCOCC3)cc2)c(C)n1-c1ccccc1 | i | ? | i | i | i | ?
Cc1c(/C=N\NC(=O)C2COc3ccccc3O2)c2ccccc2n1C (stereo not drawn) | i | ? | ? | i | -85.9 | ?
Cc1nc(-c2ccccc2)sc1-c1n[nH]c(=S)n1C | i | i | ? | i | i | i
COC(=O)C1=C(C)N(Cc2cccnc2)C(=O)/C1=C\c1sccc1C | i | 11µM | i | ? | i | i
CN(C)c1ccc(C=Nc2ccccc2C(N)=O)cc1 | 15µM | i | i | i | i | ?
CC(=O)c1cccc(Nc2nc(-c3cccnc3)cs2)c1 | ? | ? | ? | i | i | ?
CN(C(=O)c1ccc(NC(=O)Cc2cccc(NC(=O)C3CCCN(C(=O)CCc4ccccc4)C3)c2)cc1)C1CC1 (stereo not drawn) | nt | i[8.37 µM] | nt | nt | i | nt
COc1ccc(C(NC(=O)C2CCN(CCCOc3ccccc3)CC2)c2cccs2)cc1 (stereo not drawn) | nt | nt | nt | nt | -103 | nt
CSC(=N/N=C(\N)c1cnccn1)SC | i | i | i | i | i | i
O=C(CC(c1ccccc1)c1ccco1)Nc1nccs1 (stereo not drawn) | i | i | 9.3µM | 10µM | i | i
SMILES | Marburg entry inh | HCV inhibitor | Pf growth 96h | Pf growth 48h | HCMV inh | Lassa entry inh
Cc1cc(/C=C2\SC(=O)NC2=O)c(C)n1-c1ccc(N2CCOCC2)cc1 | i | i | ? | 10µM | i | i
Cc1cccc(C)c1NC(=O)COc1ccc2c(C)c(Cc3ccccc3)c(=O)oc2c1C | ? | i | i | i | i | i
Cc1ccc(NCc2n[nH]c(=S)n2-c2cccc(Cl)c2)cc1 | i | i | ? | i | i | nt
COC(=O)Cc1ccc(NC(=O)c2ccc(C(C)(C)C)cc2)cc1 | ? | 2.5µM | ? | nt | -93 | 6.5µM
CN(C)CCNc1nc(-c2ccco2)c2c(c1C#N)CC(C)(C)OC2 | i | ? | ? | i | -100 | i
CCc1c(C)nc2ncnn2c1N1CCC(C(=O)N2CCN(c3ccccc3)CC2)CC1 | i | nt | ? | i | nt | nt
C[C@H]1[C@@H](NC(=O)Nc2ccc(Cl)cc2)CC[C@@]23CCCN2C(=O)CCC[C@@H]13 | nt | nt | nt | nt | i | nt
COc1ccc(C=NNC(=S)Nc2ccc(F)cc2)cc1OC | ? | i | nt | nt | -61 | ?
Nc1nonc1C(=O)N/N=C/c1ccncc1 | i | i | ? | i | i | nt
Cc1ccc(OCc2nc(-c3ccc(C(=O)N4CCN(c5cc(Cl)ccc5C)CC4)cc3)oc2C)cc1 | ? | nt | nt | nt | i | nt
O=C1c2ccccc2C(=O)N1OS(=O)(=O)c1ccc(F)cc1 | nt | i | i | i | i | nt
Fc1ccc(-c2noc3nc(NCC4CCCO4)ccc23)cc1 (stereo not drawn) | nt | nt | nt | nt | i | nt
COc1ccccc1C1CN=NC12CCCc1ccccc1C2=O (stereo not drawn) | i | i | 17µM | 9.3µM | i | i
Cc1sc(NC(=O)Cn2c(=O)oc3ccccc32)nc1-c1ccc(Cl)cc1 | i | ? | ? | i | -60.5 | i
O=C(Cc1ccc(Nc2nc3ccc(Br)cc3[nH]2)cc1)NCCc1cccs1 | nt | ? | 3.3µM | 1.9µM | i | nt
CN(Cc1cnc2nc(N)nc(N)c2n1)c1ccc(C(=O)NC(CCC(=O)O)C(=O)O)c2ccccc12 (stereo not drawn) | ? | i | nt | nt | -101 | ?
O=C(COc1ccccc1)N/N=C/c1ccc([N+](=O)[O-])o1 | nt | i | 10µM | 8.3µM | -71 | nt
Cc1c(C)c2c(OCC(=O)N3CCC[C@H]3C(=O)O)cc3c(c2oc1=O)CCC(C)(C)O3 | nt | i | 13µM | ? | i | nt
CCN(CC)CCCNc1ccc(-c2nnc(-c3ccc(OCC(C)C)cc3)o2)cn1 | i | 8.91µM | ? | ? | i | i
COc1ccccc1NC(=S)N(CCc1c(C)[nH]c2ccccc12)Cc1cccs1 | i | ? | ? | ? | i | nt
CCCCn1c(NC(=S)Nc2ccccc2)nc2ccccc21 | ? | ? | ? | 5.22µM | i | ?
CC1(C)CCCN(Cc2c(O)ccc3c(=O)c(-c4nc5ccccc5s4)c(N)oc23)C1 | i | i | ? | ? | i | i
CCCCN1C2=C(C(=O)CCC2)C(c2ccc(Cl)c(Cl)c2)C2=C1c1ccccc1C2=O (stereo not drawn) | ? | ? | ? | ? | i | 2.3µM
C(=N\Nc1nc2ccccc2[nH]1)/c1cccc2cccnc12 | nt | 3.98µM | 1.65µM | 1.65µM | -100.9 | nt
Cc1cc(C)cc(-n2cc(C(=O)O)c(=O)cc2C)c1 | ? | i | i | i | -80 | i
O=C(c1ccccc1)c1nn(-c2ccccc2)c(=O)cc1C(F)(F)F | ? | ? | i | i | -67.0 | ?
Cc1ccc(S(=O)(=O)ON2C(=O)c3ccccc3C2=O)c(C)c1 | ? | i | i | i | -71 | ?
CCN1CCS/C1=C\C=C\C1=[N+](CC)CCS1 | 2.5µM | 6.3µM | i | 0.93µM | -104 | nt
